Source: PubChem BioAssay (NCATS)
“And” between values parts separate entries of the source, which are not always exact repeats. Equal values may be shown once. Results filed as inconclusive are left out. A number with no mark means an inactive call. The source made the active and inactive calls. The call rests on the fitted dose curve; in most records, active means well fitted curve in the direction sought with a large enough effect; inconclusive means small, poorly fitted or top-dose-only effect, or another doubt; inactive means no such curve, though single readings can be large; an effect the other way counts as inactive or inconclusive.

What was measured:
[1] = Viability qHTS for spleen associated tyrosine kinase inhibitor (SYKi) drug resistant MV4-11 cells (AID 1963824); further: nearly all actives have a fitted effect of over 35% in size
Procedure, shortened: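 SYK-inhibitor-resistant MV4-11 AML cells were seeded at 500 per well onto compound and cultured 72 hours (37 °C, 5% CO2). CellTiter-Glo was then added, and after 10 min at room temperature, luminescence gave viability.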

[2] = Cellular viability qHTS for adrenocortical cancer (ACC) cell line NCI-H295R (AID 1963990); further: nearly all actives have a fitted effect of over 60% in size;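 on activity change, negative = viability loss: 0% = DMSO only wells and -100% = full killing with cytotoxic reference compound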
Procedure, shortened: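 Luminescent ATP read-out (CellTiter-Glo, 20 min RT) after 48 h drug exposure of NCI-H295R cells; a titration up to 46 uM final. Data normalized to doxorubicin (100% inhibition) and DMSO (0%); 4-parameter fit gives IC50, max response.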
Potency means the concentration at half of the fitted maximal effect.

| SMILES | Potency [1] | Potency [2] | activity change, negative = viability loss [2] |
| --- | --- | --- | --- |
| CN1[C@@H]2CCC[C@H]1CC(NC(=O)c1nn(C)c3ccccc13)C2 (some centres not stated) | inactive | inactive | – |
| CN[C@@H](C)C(=O)N[C@H](C(=O)N1CCC[C@H]1C(=O)Nc1sc(-c2ncco2)nc1-c1ccccc1)C1CCCCC1 | 0.59 µM (active) | inactive | – |
| C[C@@H]1C(=O)OC2[C@H](O)[C@]34[C@H]5C[C@@H](C(C)(C)C)[C@]36[C@@H](OC(=O)[C@@H]6O)O[C@@]4(C(=O)O5)[C@]21O (some centres not stated) | inactive | inactive | – |
| O=C(Oc1cccc2cccnc12)c1ccccc1 | inactive | 23.1 µM (active) | – |
| COc1ccc2cc1Oc1ccc(cc1)C[C@H]1c3c(cc4c(c3Oc3cc5c(cc3OC)CCN(C)[C@@H]5C2)OCO4)CCN1C | 9.44 µM (active) | 18.4 µM (active) | – |
| CCCCCCCCCCCCCCCCOP(=O)([O-])OCC[N+](C)(C)C | 21.1 µM (active) | 23.1 µM (active) | – |
| CC/C(=C(/c1ccc(/C=C/C(=O)O)cc1)c1ccc2[nH]ncc2c1)c1ccc(F)cc1Cl | 16.6 µM (active) | 15.8 µM (active) | – |
| Cc1cccc(CC(=O)N2CCc3c2ccc(-c2cn(C)c4ncnc(N)c24)c3F)n1 | 2.06 µM (active) | inactive | – |
| CN[C@@H](C)C(=O)N[C@H](C(=O)N1CCC[C@H]1C(=O)Nc1snnc1-c1ccccc1)C1CCCCC1 | 0.132 µM (active) | inactive | – |
| Nc1ncnc2c1ncn2[C@@H]1O[C@H](CO)[C@@H](O)[C@H]1O | inactive | inactive | – |
| O=C(/C=C\n1cnc(-c2cc(C(F)(F)F)cc(C(F)(F)F)c2)n1)NNc1ccccn1 | 2.63 µM (active) | 3.98 µM (active) | – |
| CC1CCC(n2c3cnccc3c3cnc(Nc4ccc5c(n4)CCN(C(=O)CO)C5)nc32)CC1 (configuration not stated) | 164 nM (active) and 170 nM (active) | – | 3.35% [at 9.17 µM] |
| CN(C)/C(N)=N/C(=N)N | inactive | inactive | – |
| OCc1c[nH]c2ccccc12 | 24.3 µM (active) | 22.4 µM (active) | – |
| C[C@@H]1COCCN1c1cc(-c2ccnn2C)c2ccnc(-c3ccn[nH]3)c2n1 | 0.0934 µM (active) | 0.158 µM (active) | – |
| CCC(=O)c1ccc2c(c1)N(CCCN(C)C)c1ccccc1S2 | 21.1 µM (active) | 14.6 µM (active) | – |

| SMILES | Potency [1] | Potency [2] | activity change, negative = viability loss [2] |
| --- | --- | --- | --- |
| Nc1ncc(C(=O)NC2CN(C(=O)C3CC3)C2)c2ccc(-c3cccc(F)c3)nc12 | 7.42 µM (active) | inactive | – |
| COC(=O)C1=C(C)NC(C)=C(C(=O)OC(C)(C)CN(C)CCC(c2ccccc2)c2ccccc2)C1c1cccc([N+](=O)[O-])c1 (configuration not stated) | 9.44 µM (active) | 20.6 µM (active) | – |
| CCc1cc2cc(OC)c(OC)cc2c(Cc2ccccc2)n1 | 10.6 µM (active) | inactive | – |
| Cc1nnn(C)c1-c1cnc2c3ccc(C(C)(C)O)cc3n([C@H](c3ccccc3)C3CCOCC3)c2c1 | 0.003 µM (active) | 0.178 µM (active) | – |
| COc1cc2ncnc(Nc3cccc(Cl)c3F)c2cc1OC(=O)N1CCN(C)C[C@H]1C | 7.31 µM (active) | inactive | – |
| CCOC(=O)[C@H](CCc1ccccc1)N[C@@H](C)C(=O)N1Cc2ccccc2C[C@H]1C(=O)O | 5.96 µM (active) | 16.4 µM (active) | – |
| CCN(CC)C(=O)C1CN2CCc3cc(OC)c(OC)cc3C2CC1OC(C)=O (configuration not stated) | inactive | inactive | – |
| CS(=O)(=O)Nc1cc2occ(NC=O)c(=O)c2cc1Oc1ccccc1 | inactive | inactive | – |
| Cc1nc([C@](C)(O)CO)sc1-c1cnc(N)c(O[C@H](C)c2cc(F)ccc2-n2nccn2)c1 | 8.33 µM (active) | 2.82 µM (active) | – |
| CC(C)(CNC(=O)c1cccc(-c2noc(C(F)(F)F)n2)c1)c1coc(-c2ccccc2)n1 | 14.8 µM (active) | inactive | – |
| CCCOc1ccc(CCc2nc3cc(-c4c(C)noc4C)ccc3n2CCN2CCOCC2)cc1 | 5.25 µM (active) | 22.4 µM (active) | – |
| Cc1c[nH]c2nc(Nc3ccc(N4CCN(C)CC4)c(F)c3)nc(-c3cccc(CC#N)c3)c12 | 0.0059 µM (active) | 2.51 µM (active) | – |
| N#C/C(=C1/SC[C@@H](c2ccc(Cl)cc2Cl)S1)n1ccnc1 | 13.3 µM (active) | inactive | – |
| C=CC(=O)Nc1cccc(C)c1Nc1ncc2cc(-c3c(Cl)c(OC)cc(OC)c3Cl)ccc2n1 | 1.46 µM (active) | 3.55 µM (active) | – |
| CC(C)[C@](O)(c1ccc2cc(OC(F)F)c(OC(F)F)cc2c1)c1cn[nH]n1 | 14.8 µM (active) | 25.1 µM (active) | – |
